In PubChem BioAssay (NCATS):
Records with an inconclusive call do not appear. Values without a mark were called inactive. Activity calls are given as the source filed them. Calls follow the shape of the dose curve; as a rule, active = well fitted inhibition curve with a large enough effect; inconclusive = small, poorly fitted or top-dose-only effect; inactive = flat fitted curve, though single readings scatter.

biological target: Glutathione peroxidase 1 (Homo sapiens) (UniProt P07203); assay: Primary qHTS Assay for Inhibitors of Recombinant Selenoprotein Glutathione Peroxidase 1 (GPX1) (AID 1845191); conditions: recombinant GPX1, GR-coupled NADPH fluorescence, 15 min; series mostly up to 48.8 µM; activity, negative = inhibition: at the top concentration; also: nearly all actives have a fitted effect of over 65% in size
Procedure, shortened: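 GR-coupled readout: NADPH consumption tracked by fluorescence, ex 340/em 450 nm, at t=0 and after 15 min at RT. Final mix 10 nM GPX1, 1 mM GSH, 0.5 mM CHP, 0.5 mM NADPH, 100 nM GR, 0.01% BSA, following 30 min enzyme–compound preincubation.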
% is scaled to controls: 0 for no effect and ±100 for the full control effect.

Sequence of Glutathione peroxidase 1 (Homo sapiens) (P07203 whole entry, looked up): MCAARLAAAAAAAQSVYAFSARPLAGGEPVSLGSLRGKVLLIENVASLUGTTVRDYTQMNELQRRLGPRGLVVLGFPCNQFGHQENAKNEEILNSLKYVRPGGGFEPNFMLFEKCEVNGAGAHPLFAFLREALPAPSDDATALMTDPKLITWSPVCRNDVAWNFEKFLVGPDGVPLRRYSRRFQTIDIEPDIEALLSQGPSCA

SMILES | activity, negative = inhibition [%] | outcome | Potency
CC(=O)Nc1ccn(C2COC(COC(=O)c3ccccc3)O2)c(=O)n1 (configuration not stated) | 4.72 | – | –
COc1cc(C(=O)OC(COCCC(C)C)CN2CCOCC2)cc(OC)c1OC (configuration not stated) | 2.89 | – | –
C[C@@H]1C[C@H]2[C@@H]3CCC4=CC(=O)C=C[C@]4(C)[C@@]3(F)[C@@H](O)C[C@]2(C)[C@@]1(O)C(=O)COC(=O)c1ccncc1 | – | inactive | –
Cc1c(F)cc2c(=O)c(C(=O)O)cn3c2c1CCC3C (configuration not stated) | -1.89 | – | –
Cc1oc(=O)oc1COC(=O)[C@@H]1N2C(=O)[C@@H](NC(=O)[C@H](N)c3ccccc3)[C@H]2SC1(C)C | 0.0932 | – | –
COC(=O)C1=C(C)NC(C)=C(C(=O)OCCc2ccc(N3CCN(C(c4ccccc4)c4ccccc4)CC3)cc2)C1c1cccc([N+](=O)[O-])c1 (configuration not stated) | -11.3 | – | –
CN(C)CCCOC1(Cc2ccccc2)CCCCCC1 | – | inactive | –
CC(=O)Nc1ccc(S(=O)(=O)Nc2cc(C)on2)cc1 | -14.1 | – | –
NC(=O)C1(N2CCCCC2)CCN(CCCN2c3ccccc3CCc3ccc(Cl)cc32)CC1 | -13.6 | – | –
O=C(CCOCCOCCOCCOCCC(=O)Nc1c(I)cc(I)c(C(=O)O)c1I)Nc1c(I)cc(I)c(C(=O)O)c1I | – | inactive | –
CN1CC(=O)N2[C@H](c3ccc4c(c3)OCO4)c3[nH]c4ccccc4c3C[C@@H]2C1=O | – | – | inactive
Cn1cc(S(C)=O)c(=O)c2ccc(F)cc21 (configuration not stated) | -12.1 | – | –
CC(=O)N(c1onc(C)c1C)S(=O)(=O)c1ccc(N)cc1 | -14.7 | – | –
CCOC(=O)NNc1nncc2ccccc12 | -8.73 | – | –
Cc1ccccc1C(=O)N1CC/C(=N\OS(=O)(=O)O)c2ccc(Cl)cc21 | – | inactive | –
O=C(NN1CCCC1)NS(=O)(=O)c1ccc(Cl)cc1 | -6.36 | – | –
O=C(O)c1ccccc1S | -7.37 | – | –
CCN1CCN(c2cc(-c3ccc(F)cc3)c3c(n2)CCCCCC3)CC1 | – | inactive [at 27.7 µM] | –
Oc1ccccc1 | -13.6 | – | –

SMILES | activity, negative = inhibition [%] | outcome | Potency
O=C1NCCN1CCN1CCC(c2cn(-c3ccc(F)cc3)c3ccc(Cl)cc23)CC1 | -25.9 | – | –
CCCCC(O)/C=C(C)/C=C/C=C/C(=O)N1CCCC1=O (configuration not stated) | -4.13 | – | –
Cc1nc(C2CCCCC2)c(-c2ccc(S(N)(=O)=O)c(F)c2)o1 | – | inactive | –
CCN(CC)CCOc1ccc(/C(=C(\Cl)c2ccccc2)c2ccccc2)cc1 | – | – | inactive
O=S(=O)(O)c1ccc2nc(-c3ccccc3)[nH]c2c1 | – | inactive | –
CN(CC1(C)CCCO1)S(=O)(=O)c1ccc(Cl)c(S(N)(=O)=O)c1 (configuration not stated) | -4.81 | – | –
COC(=O)/C=C\C(=O)OC | -15.6 | – | –
[O-][n+]1cccc(/C(Cl)=N/OC[C@@H](O)CN2CCCCC2)c1 | 1.87 | – | –
CCCCCC1Nc2cc(C(F)(F)F)c(S(N)(=O)=O)cc2S(=O)(=O)N1 (configuration not stated) | -29.2 | – | –
COc1ccc(-n2nc(CCC(=O)N(C)O)cc2-c2ccc(Cl)cc2)cc1 | – | inactive | –
Cc1cc(O)c2c(O)c3c(O)cccc3cc2c1 | -18.9 | – | –
CC(C)=CCC/C(C)=C/CC/C(C)=C/CCC(=O)OC/C=C(\C)CCC=C(C)C | -15.7 | – | –
O=C(CCCCC(=O)Nc1c(I)cc(I)c(C(=O)O)c1I)Nc1c(I)cc(I)c(C(=O)O)c1I | -7.03 | – | –
CCC(C(=O)NC(=O)NC(C)=O)c1ccccc1 (configuration not stated) | – | inactive | –
C[C@H]1C[C@H]2[C@@H]3CCC4=CC(=O)C=C[C@]4(C)[C@H]3C(=O)C[C@]2(C)[C@@]1(O)C(=O)CO | – | – | inactive
CCOc1c(N2CCOCC2)cnn(C)c1=O | -8.78 | – | –
Cc1ccc(C(=O)C(=O)O)cc1C | -9.4 | – | –
O=C(CO)[C@@H](O)[C@H](O)[C@@H](O)CO | – | inactive | –
